Reference: PubChem BioAssay AID504370 (National Center for Advancing Translational Sciences (NCATS), 2011)
The other results are listed elsewhere or left out. Results filed as inconclusive are left out. Values without a mark were called inactive. Calls follow the shape of the dose curve; as a rule, active = well fitted inhibition curve with a large enough effect; inconclusive = small, poorly fitted or top-dose-only effect; inactive = flat fitted curve, though single readings scatter.

Assay: qHTS Assay for Compounds Blocking the Interaction Between CBF-beta and RUNX1 for the Treatment of Acute Myeloid Leukemia: ME-1 cellular proliferation
Settings: ME-1 cell proliferation, ATP luminescence, 48 h; series mostly up to 56.1 µM; activity change, negative = inhibition: at the top concentration
Source text: NIH Chemical Genomics Center [NCGC]
NIH Molecular Libraries Probe Production centers Network [MLPCN]
Assay Submitter (PI): Paul Liu
Core Binding Factor (CBF) abnormalities are associated with 20-25% of all acute myeloid leukemias (AML), of which 5-10% are further sub classified as acute myelomonocytic leukemia with eosinophilia, also known as M4Eo in the FAB classification scheme. This subtype of leukemia is usually associated with chromosome 16 inversion (p13:q22). Chromosome 16 inversion results in formation of the fusion oncogene CBFB-MYH11, which encodes the fusion protein CBF-beta-SMMHC.
It has been hypothesized that the interference of CBF-beta and RUNX1 binding could have therapeutic implications for patients with CBF mediated leukemias. We developed a CBF-beta and RUNX1 binding assay in AlphaScreenTM format and optimized it for high throughput screening to search for inhibitors. The goal of this project is to screen MLPCN's compound collection (MLSMR) for identifying the inhibitors of the interaction between CBF-beta and RUNX1 proteins as research probes. If these probes work well in the animal models, the ultimate goal of this project is to development a new drug treatment for this disease.
The present assay assesses compounds ability to slow cellular proliferation in a CBFb dependent cell line, ME-1.
2uL/well media was dispensed per well into 1536-well white solid-bottom plates using Multidrop Combi dispenser. Subsequently, 23 nL/well compound solutions or DMSO controls were dispensed to the assay plates via a pintool workstation. The cells were grown in T225 flasks to 70% confluence under a standard cell culture condition (ATCC), detached with 0.25% Trypsin/EDTA, and seeded at 250 cells/well in 5uL medium (Dulbecco's Modified Eagle Medium, 10% fetal bovine serum, 1x penicillin/streptomycin).

| SMILES | activity change, negative = inhibition |
| --- | --- |
| CC(C)C(N)C(=O)OCCOCn1cnc2c(=O)[nH]c(N)nc21 (stereo not given) | -4.01% |
| O=C(OCC1O[C@@H](OC(=O)c2cc(O)c(O)c(O)c2)[C@@H](OC(=O)c2cc(O)c(O)c(O)c2)[C@@H](OC(=O)c2cc(O)c(O)c(O)c2)[C@@H]1OC(=O)c1cc(O)c(O)c(O)c1)c1cc(O)c(O)c(O)c1 (stereo not given in full) | -15.4% |
| COc1cc(C(=S)NCc2ccccc2)cc(Br)c1O | 3.26% [at 25.6 µM] |
| N#Cc1ccc(C(c2ccc(C#N)cc2)n2cncn2)cc1 | -9.58% [at 25.6 µM] |
| CC[N+](C)(CC)CCC[n+]1c(-c2ccccc2)c2cc(N)ccc2c2ccc(N)cc21 | -22.9% |
